# Calls of active or inactive are those of the source.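 How the source made its calls: active means cell survival after UV exposure 2 SD above solvent-only control wells at 10 µM, confirmed on one or two repeats; inactive means the rest.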
# Assay: cell survival after pyrene fatty acid photosensitization – ZR-82 cells, Analyticon library, screen 2, phospholipid biosynthesis inhibitor project, primary screen (AID 1347383);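 further: survival reflects blocked phospholipid synthesis cutting uptake of the phototoxic fatty acid; compound and fatty acid exposure 3 h then viability read next day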
# Settings: ZR-82 CHO cells, pyrene-fatty acid UV killing, CellTiter Blue; at 10 µM; peroxisome-deficient CHO-K1 variant; with DGAT-1, DGAT-2 and ACAT inhibitors
row,SMILES,outcome
1,CCC(C)CC(C)/C=C/CCC(O)C(Cc1ccc(O)cc1)NC (centres undefined),inactive
2,O=C1NC(Cc2c[nH]c3ccccc23)C(=O)NC1Cc1ccccc1 (centres undefined),inactive
3,COc1cc(CC2COC(=O)C2(O)Cc2ccc(O)c(OC)c2)ccc1O (centres undefined),inactive
4,CC(C)c1ccc2c(c1)C(=O)CC1C(C)(C(=O)O)CCCC21C (centres undefined),inactive
5,COc1cc(/C=C(/C)C(C)Cc2ccc(O)c(OC)c2)ccc1O (centres undefined),inactive
6,CC1Cc2cc(O)c(O)cc2C(c2ccc(O)cc2)C1C (centres undefined),inactive
7,COc1ccc(/C=C/C(=O)O)cc1,inactive
8,OCc1ccccc1O[C@@H]1O[C@H](CO)[C@@H](O)[C@H](O)[C@H]1O,inactive
9,CC(=O)OC1CC2C(C)(C)C(=O)C=CC2(C)C2CC(=O)C3=C(CCC3C3=CC(O)OC3=O)C12C (centres undefined),inactive
10,CC1=CC(=O)CC(C)(C)[C@@]1(O)/C=C/C(C)=C/C(=O)O,inactive
11,C/C1=C\CCC2=C[C@@H](OC2=O)c2c(C)coc2C1,inactive
12,O=C(CCc1ccc(O)c(O)c1)CCC(O)Cc1ccc(O)c(O)c1 (centres undefined),inactive
13,CN(/C=C\c1ccccc1)C(=O)/C=C/c1ccccc1,inactive
14,O=C(OCc1ccccc1)c1ccccc1,inactive
15,COc1cc2oc(=O)ccc2cc1[C@H]1OC(=O)[C@]2(C)OC12 (some centres undefined),inactive
16,C=CCC1=CC(OC)(C(C)Cc2ccc3c(c2)OCO3)C(OC)=CC1=O (centres undefined),inactive
17,CC(C)CC(O)C(=O)NC(C)C(=O)NC(CC(C)C)C(=O)NCCCC(=O)O (centres undefined),inactive
18,CCCO[C@@H]1O[C@H](CO)[C@@H](O)[C@H](O)[C@H]1O[C@@H]1OC[C@@H](O)[C@H](O)[C@H]1O,inactive
19,COC1=CC(=O)CC(C)C12Oc1cc(OC)cc(O)c1C2=O (centres undefined),inactive
20,CC1(C)CC(O)CC2(C)OC(=O)C=C12 (centres undefined),inactive

row,SMILES,outcome
1,CC1(C)CCC[C@@]2(C)C1C[C@H]1O[C@@]1(C)[C@]21CC[C@](C)(CC(=O)O)O1 (some centres undefined),inactive
2,CO[C@@H]1C(=O)CC[C@]2(O)CS[C@H](CC=C(C)C)[C@](C)(O)[C@@]12O,inactive
3,CC(=O)/C=C(O)/C=C/c1ccc(O)cc1,inactive
4,COc1cc(C[C@H]2COC[C@@H]2Cc2ccc(O)c(OC)c2)ccc1O,inactive
5,CCC/C=C\CC(N)CC(=O)O (centres undefined),inactive
6,CC[C@H](CC[C@@H](C)[C@H]1CC[C@H]2[C@@H]3CC=C4C[C@@H](O)CC[C@]4(C)[C@H]3CC[C@]12C)C(C)C,inactive
7,CC1(C)CC2C3OC(O)C4(O)OC(C)(CC34)C2C1 (centres undefined),inactive
8,O=C(O)c1cc(O)c2c(c1)C(=O)c1cc(O)cc(O)c1C2=O,inactive
9,Nc1ccn(C2CC(O)C(CO)O2)c(=O)n1 (centres undefined),inactive
10,Cc1c(O)cc2c(c1O)C(=O)c1ccccc1C2=O,inactive
11,COC1=C(C)C(=O)c2c(cc(O)c3c2OC(C)C3(C)CCC=C(C)C)C1=O (centres undefined),inactive
12,CC(C)=CCOc1ccc(/C=C/C(=O)c2ccc(O)cc2O)cc1,inactive
13,CC[C@H]1C(=O)CC2C3CCC4C[C@@H](O)[C@]5(O)C[C@]4(CO5)C3CC[C@@]21C (some centres undefined),inactive
14,COc1c(C(=O)CC(=O)c2ccccc2)ccc2occc12,inactive
15,CC(CO)C1CCC2(C)CC3C(CO)CC(O)C3C(C)(O)CC=C12 (centres undefined),inactive
16,C=C(C)[C@@H]1CC[C@]2(C(=O)O)CC[C@]3(C(=O)O)[C@H](CCC4[C@@]5(C)CCC(=O)C(C)(C)C5CC[C@]43C)C12 (some centres undefined),inactive
17,CC1OC(n2cnc3c(N)ncnc32)C(O)C1O (centres undefined),inactive
18,O=C(O)/C=C/c1ccccc1O,inactive
19,C=CCc1cc(OC)c(OC(C)C(O)c2ccc(O)c(OC)c2)c(OC)c1 (centres undefined),inactive

# — PubChem BioAssay AID1347383 (Zoeller Lab, School of Medicine, Boston University, 2020)
